# From the supplement of paper PMC10849652
# About 8,800 targets were measured; listed, in parts, are those with a hit and a random draw of the rest. About 0.5% of all pairs of compound and target were hits. A number with no mark means an inactive call.
# Assays:
# Experiment in all cases: log2 fold change, soluble protein after heating vs DMSO (PISA); higher = thermal stabilisation; K562 lysate, 10 uM; active = over 0.2 and 3.5 SD of the protein, either way, in both replicates (recomputed)
# alvocidib = compound: CN1CC[C@H](c2c(O)cc(O)c3c(=O)cc(-c4ccccc4Cl)oc23)[C@H](O)C1 [alvocidib]
# Procedure, shortened: (§1)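 K562 pellets were dounce-homogenised in PBS pH 7.4 containing 1 mM MgCl2, and the crude extract, at 1 mg/mL protein, was exposed to 10 μM compound for 30 min. Aliquots were heated for 3 min across 48°C-58°C, pooled, brought to 0.5% NP-40 at 4°C and spun at 21,000xg for 90 min, with the supernatant taken as soluble protein. TMTpro 16plex LC-MS/MS with equalised channel sums quantified that protein. Values are log-two fold changes in thermal stability relative to solvent controls, taken from duplicates.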
# Tubastatin A = compound: CN1CCc2c(c3ccccc3n2Cc2ccc(C(=O)NO)cc2)C1 [Tubastatin A]
# Procedure, shortened: as §1
# [1] = compound: CNC(=O)C1=CC=CC=C1NC2=NC(=NC=C2Cl)NC3=C(C=C(C=C3)N4CCOCC4)OC
# Procedure, shortened: as §1
# defactinib = compound: CNC(=O)c1ccc(Nc2ncc(C(F)(F)F)c(NCc3nccnc3N(C)S(C)(=O)=O)n2)cc1 [defactinib]
# Procedure, shortened: as §1
# [2] = compound: CNc1nc(-c2ccc3c(N)n[nH]c3c2)cc(N2C[C@@H](C(=O)NC3CCCCC3)CC[C@H]2C)n1
# Procedure, shortened: as §1
# encorafenib = compound: COC(=O)N[C@@H](C)CNc1nccc(-c2cn(C(C)C)nc2-c2cc(Cl)cc(NS(C)(=O)=O)c2F)n1 [encorafenib]
# Procedure, shortened: as §1
# [3] = compound: COC(=O)[C@H](CCSC)NC(=O)C1=C(C=C(C=C1)NC[C@H](CS)N)C2=CC=CC=C2
# Procedure, shortened: as §1
# alisertib = compound: COc1cc(Nc2ncc3c(n2)-c2ccc(Cl)cc2C(c2c(F)cccc2OC)=NC3)ccc1C(=O)O [alisertib]
# Procedure, shortened: as §1
# [4] = compound: COc1cc2nc(-c3cc(F)ccc3O)nc(N[C@@H]3CNC[C@H]3C(C)(C)O)c2cc1OC
# Procedure, shortened: as §1
# gefitinib = compound: COc1cc2ncnc(Nc3ccc(F)c(Cl)c3)c2cc1OCCCN1CCOCC1 [gefitinib]
# Procedure, shortened: as §1
# Sequence of UniProt Q9UQR0 (Q9UQR0 whole entry, looked up): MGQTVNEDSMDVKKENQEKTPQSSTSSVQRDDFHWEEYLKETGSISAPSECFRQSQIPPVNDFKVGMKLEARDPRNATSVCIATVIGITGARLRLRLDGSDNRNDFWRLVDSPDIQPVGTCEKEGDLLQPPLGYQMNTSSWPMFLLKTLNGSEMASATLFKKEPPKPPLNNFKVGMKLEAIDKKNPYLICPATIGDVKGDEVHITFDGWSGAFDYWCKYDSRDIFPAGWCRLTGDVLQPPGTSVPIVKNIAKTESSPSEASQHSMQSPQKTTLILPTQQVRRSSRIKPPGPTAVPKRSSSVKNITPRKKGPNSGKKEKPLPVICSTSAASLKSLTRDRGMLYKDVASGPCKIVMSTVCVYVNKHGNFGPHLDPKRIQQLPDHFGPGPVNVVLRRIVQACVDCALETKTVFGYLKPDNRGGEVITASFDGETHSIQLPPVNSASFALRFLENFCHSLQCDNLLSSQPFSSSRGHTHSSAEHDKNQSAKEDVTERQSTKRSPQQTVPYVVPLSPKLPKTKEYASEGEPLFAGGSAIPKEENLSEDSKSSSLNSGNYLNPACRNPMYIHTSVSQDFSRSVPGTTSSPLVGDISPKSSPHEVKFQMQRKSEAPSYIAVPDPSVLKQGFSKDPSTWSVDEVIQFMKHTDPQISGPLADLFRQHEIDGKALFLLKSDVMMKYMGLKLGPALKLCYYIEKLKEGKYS
# Sequence of UniProt Q96LT9 (Q96LT9 whole entry, looked up): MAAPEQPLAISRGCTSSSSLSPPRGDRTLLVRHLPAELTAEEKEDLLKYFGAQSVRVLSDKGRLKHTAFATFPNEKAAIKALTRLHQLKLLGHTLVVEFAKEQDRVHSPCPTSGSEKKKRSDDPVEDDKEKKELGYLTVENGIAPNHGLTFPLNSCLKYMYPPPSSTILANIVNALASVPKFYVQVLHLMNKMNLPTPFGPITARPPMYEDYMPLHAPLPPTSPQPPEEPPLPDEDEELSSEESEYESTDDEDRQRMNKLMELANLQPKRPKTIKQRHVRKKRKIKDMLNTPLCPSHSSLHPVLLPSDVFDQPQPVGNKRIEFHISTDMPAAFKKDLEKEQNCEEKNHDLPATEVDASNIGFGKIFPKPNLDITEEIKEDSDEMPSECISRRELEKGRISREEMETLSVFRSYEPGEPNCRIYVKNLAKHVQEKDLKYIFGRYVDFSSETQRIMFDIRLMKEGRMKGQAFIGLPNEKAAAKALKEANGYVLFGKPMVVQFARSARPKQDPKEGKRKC
# Sequence of UniProt O75943 (O75943 whole entry, looked up): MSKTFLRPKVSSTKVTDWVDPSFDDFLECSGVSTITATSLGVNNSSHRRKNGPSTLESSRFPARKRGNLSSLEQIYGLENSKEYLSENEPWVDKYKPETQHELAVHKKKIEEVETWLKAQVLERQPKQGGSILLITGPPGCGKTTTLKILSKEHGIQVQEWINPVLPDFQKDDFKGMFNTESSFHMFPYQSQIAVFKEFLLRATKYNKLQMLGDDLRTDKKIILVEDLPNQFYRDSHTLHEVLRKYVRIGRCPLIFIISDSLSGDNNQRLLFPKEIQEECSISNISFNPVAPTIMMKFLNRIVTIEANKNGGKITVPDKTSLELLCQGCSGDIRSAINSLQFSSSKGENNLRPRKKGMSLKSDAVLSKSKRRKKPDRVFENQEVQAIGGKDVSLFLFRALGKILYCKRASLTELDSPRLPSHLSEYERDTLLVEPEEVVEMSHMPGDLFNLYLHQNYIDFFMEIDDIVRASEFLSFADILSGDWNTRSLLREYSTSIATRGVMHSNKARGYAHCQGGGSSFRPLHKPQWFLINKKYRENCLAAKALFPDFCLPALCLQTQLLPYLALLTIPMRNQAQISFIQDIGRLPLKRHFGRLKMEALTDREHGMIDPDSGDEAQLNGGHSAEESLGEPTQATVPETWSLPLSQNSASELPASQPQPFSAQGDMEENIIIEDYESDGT
# Sequence of UniProt Q99574 (Q99574 whole entry, looked up): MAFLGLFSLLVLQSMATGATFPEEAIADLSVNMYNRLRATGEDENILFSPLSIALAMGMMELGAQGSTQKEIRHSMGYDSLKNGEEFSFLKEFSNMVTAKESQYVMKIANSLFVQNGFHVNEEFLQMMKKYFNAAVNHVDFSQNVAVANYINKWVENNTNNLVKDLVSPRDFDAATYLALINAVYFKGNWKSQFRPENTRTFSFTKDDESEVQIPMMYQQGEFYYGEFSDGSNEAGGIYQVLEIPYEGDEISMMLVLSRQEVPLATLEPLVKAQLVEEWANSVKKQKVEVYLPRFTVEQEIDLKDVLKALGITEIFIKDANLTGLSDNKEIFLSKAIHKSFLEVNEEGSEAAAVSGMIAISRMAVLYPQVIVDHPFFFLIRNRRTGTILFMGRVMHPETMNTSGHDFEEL
# Sequence of UniProt P51812 (P51812 whole entry, looked up): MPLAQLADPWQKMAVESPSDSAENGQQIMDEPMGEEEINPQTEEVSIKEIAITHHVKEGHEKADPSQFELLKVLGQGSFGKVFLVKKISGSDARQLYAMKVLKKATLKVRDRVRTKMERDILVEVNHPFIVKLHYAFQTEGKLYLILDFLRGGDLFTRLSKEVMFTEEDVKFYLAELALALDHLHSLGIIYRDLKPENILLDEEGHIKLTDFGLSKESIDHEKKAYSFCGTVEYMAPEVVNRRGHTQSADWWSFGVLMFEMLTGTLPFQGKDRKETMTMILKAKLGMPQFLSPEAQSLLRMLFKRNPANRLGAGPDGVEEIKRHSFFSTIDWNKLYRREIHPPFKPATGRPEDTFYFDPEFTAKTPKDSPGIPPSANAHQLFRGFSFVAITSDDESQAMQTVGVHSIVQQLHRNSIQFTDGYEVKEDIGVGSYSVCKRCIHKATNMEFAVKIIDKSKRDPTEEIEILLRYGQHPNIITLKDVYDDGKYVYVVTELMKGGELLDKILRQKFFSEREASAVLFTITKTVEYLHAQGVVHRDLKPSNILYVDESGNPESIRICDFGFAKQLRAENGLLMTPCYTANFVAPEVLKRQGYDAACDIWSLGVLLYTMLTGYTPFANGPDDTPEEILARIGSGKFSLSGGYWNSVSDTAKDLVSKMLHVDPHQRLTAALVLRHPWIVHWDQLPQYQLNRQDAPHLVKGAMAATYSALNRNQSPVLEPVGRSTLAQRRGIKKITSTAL
# Sequence of UniProt Q8TEB9 (Q8TEB9 whole entry, looked up): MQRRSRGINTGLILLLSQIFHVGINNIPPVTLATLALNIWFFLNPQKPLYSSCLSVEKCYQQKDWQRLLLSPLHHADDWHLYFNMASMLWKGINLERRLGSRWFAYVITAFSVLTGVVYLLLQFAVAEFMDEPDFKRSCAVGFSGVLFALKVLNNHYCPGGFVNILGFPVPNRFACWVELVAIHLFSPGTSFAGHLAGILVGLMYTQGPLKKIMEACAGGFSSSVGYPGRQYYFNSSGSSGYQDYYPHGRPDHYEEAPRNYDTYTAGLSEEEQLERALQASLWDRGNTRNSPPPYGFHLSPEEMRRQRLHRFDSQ
# Sequence of UniProt Q92698 (Q92698 whole entry, looked up): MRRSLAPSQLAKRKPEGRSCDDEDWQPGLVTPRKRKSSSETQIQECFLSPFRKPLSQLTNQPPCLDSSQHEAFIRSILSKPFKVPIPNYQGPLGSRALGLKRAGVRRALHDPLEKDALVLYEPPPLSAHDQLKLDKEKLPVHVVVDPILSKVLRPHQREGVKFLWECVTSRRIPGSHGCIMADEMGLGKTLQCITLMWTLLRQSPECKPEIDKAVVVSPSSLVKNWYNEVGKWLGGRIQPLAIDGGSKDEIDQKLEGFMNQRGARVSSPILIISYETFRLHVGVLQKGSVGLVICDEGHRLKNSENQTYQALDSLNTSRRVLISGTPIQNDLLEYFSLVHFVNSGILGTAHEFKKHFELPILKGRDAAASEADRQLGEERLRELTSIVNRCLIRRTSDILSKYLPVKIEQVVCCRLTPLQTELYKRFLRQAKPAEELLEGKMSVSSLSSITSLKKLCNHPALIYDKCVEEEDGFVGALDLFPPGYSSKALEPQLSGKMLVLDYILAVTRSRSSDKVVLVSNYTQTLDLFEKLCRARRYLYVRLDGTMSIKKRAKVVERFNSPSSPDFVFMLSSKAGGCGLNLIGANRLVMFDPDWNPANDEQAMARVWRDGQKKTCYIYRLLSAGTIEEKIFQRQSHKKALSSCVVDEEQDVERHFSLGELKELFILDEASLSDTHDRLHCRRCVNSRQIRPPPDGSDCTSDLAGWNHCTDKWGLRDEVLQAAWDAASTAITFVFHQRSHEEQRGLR
# Sequence of UniProt Q8IUH3 (Q8IUH3 whole entry, looked up): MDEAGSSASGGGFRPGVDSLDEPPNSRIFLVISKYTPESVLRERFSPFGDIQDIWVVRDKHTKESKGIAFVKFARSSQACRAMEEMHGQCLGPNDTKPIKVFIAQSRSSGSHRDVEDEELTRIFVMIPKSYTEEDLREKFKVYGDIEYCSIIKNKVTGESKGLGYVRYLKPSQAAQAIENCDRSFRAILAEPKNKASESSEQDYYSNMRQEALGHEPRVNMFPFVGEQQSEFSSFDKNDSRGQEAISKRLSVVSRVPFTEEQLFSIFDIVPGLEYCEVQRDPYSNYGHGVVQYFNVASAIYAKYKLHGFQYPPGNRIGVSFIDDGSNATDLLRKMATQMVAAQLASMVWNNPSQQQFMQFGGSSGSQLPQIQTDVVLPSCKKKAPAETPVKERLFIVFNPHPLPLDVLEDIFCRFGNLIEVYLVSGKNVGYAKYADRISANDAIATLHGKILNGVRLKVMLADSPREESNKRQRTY
# Sequence of UniProt O75446 (O75446 whole entry, looked up): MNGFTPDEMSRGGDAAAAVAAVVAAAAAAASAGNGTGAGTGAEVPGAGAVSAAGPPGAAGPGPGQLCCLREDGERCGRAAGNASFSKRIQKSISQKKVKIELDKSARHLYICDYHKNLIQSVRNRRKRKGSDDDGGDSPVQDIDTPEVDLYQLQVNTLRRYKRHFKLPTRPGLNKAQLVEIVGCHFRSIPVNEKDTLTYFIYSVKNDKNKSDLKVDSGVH
# Sequence of UniProt Q96E14 (Q96E14 whole entry, looked up): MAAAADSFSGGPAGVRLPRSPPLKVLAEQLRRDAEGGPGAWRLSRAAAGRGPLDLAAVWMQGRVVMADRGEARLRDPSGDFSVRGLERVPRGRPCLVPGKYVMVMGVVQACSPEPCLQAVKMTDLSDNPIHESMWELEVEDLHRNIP
Target,log2 fold change (alvocidib),log2 fold change (Tubastatin A),log2 fold change [1],log2 fold change (defactinib),log2 fold change [2],log2 fold change (encorafenib),log2 fold change [3],log2 fold change (alisertib),log2 fold change [4],log2 fold change (gefitinib)
SCO2 (UniProt O43819),-0.009,0.039,0.073,0.008,-0.007,0.027,-0.607 (active),-0.115,0.046,0.114
SCML2 (UniProt Q9UQR0),0.006,-0.204,0.031,-0.03,-0.035,0.01,0.18,0.025,-0.016,-0.053
RAD50 isoform 2 (UniProt Q92878),0.023,-0.137,0.008,0.026,-0.04,0.006,0.108,0.002,0.001,-0.016
RIOK3 (UniProt O14730),-0.04,-0.273 (active),0.029,0.018,0.12,0.058,0.132,-0.006,0,0.055
RAB21 (UniProt Q9UL25),0.069,0.034,0.048,-0.025,0.026,0.005,-0.072,0.015,0.013,0.003
SAMD4A (UniProt Q9UPU9),0.039,-0.428,-0.01,0.001,0.04,0.009,-0.032,–,0.035,–
RANBP2 (UniProt P49792),-0.001,-0.169,0.011,0.004,-0.041,0.038,0.042,-0.01,0,-0.013
SAR1A (UniProt Q9NR31),-0.034,0.153,0.03,0.086,0.086,0.152,0.084,0.134,0.161,0.156
RNF2 (UniProt Q99496),0.359,-0.008,0.067,0.034,0.018,0.054,-0.076,-0.125,–,-0.038
SERPINI1 (UniProt Q99574),-0.031,0.015,-0.001,0.019,-0.042,0.02,-0.074,-0.064,0.013,0.048
RPS9 (UniProt P46781),0.053,0.006,-0.036,-0.064,0.006,-0.022,0.065,0.004,-0.003,-0.033
RCOR1 (UniProt Q9UKL0),-0.031,-0.021,-0.017,-0.039,0.014,0.01,0.115,0.023,0.027,-0.011
"RNASEH2B, A0A1B0GUE7",–,–,–,–,–,–,–,0.04,0.039,-0.028
RAD54L2 (UniProt Q9Y4B4),0.007,–,-0.065,-0.013,0.093,0.102,0.153,0.141,-0.088,0.045
RAB5IF isoform 5 (UniProt Q9BUV8),0.249,–,0,-0.032,-0.011,0.04,-0.125,0.15,-0.011,0.131
RNF170 (UniProt Q96K19),0.371,–,-0.137,0.027,-0.067,–,–,0.055,0.07,0.037
SEC16A isoform 3 (UniProt O15027),–,-0.008,–,–,0.023,–,–,–,–,–
RBBP7 (UniProt C9J7L0),–,–,–,–,–,–,–,0.089,–,-0.058
RMI2 (UniProt Q96E14),–,-0.146,-0.074,0.265,0.007,-0.054,-0.021,–,–,–
RETREG2 (UniProt Q8NC44),-0.069,-0.025,0,-0.12,–,-0.002,-0.096,-0.029,-0.007,-0.058
SAP30 (UniProt O75446),-0.022,–,–,-0.028,0.089,-0.007,0.053,0.044,0.087,-0.285
SEMA4G isoform 2 (UniProt Q9NTN9),-0.116,–,0.122,-0.047,0.143,-0.193,0.215,–,–,–
SERAC1 (UniProt Q96JX3),0.048,–,-0.024,–,0.149,-0.051,-0.003,-0.412,–,-0.165

Target,log2 fold change (alvocidib),log2 fold change (Tubastatin A),log2 fold change [1],log2 fold change (defactinib),log2 fold change [2],log2 fold change (encorafenib),log2 fold change [3],log2 fold change (alisertib),log2 fold change [4],log2 fold change (gefitinib)
RNF149 (UniProt Q8NC42),-0.038,-0.047,0.02,0.028,0.004,–,–,-0.483 (active),-0.059,-0.075
SELENOK (UniProt Q9Y6D0),-0.169,–,–,0.123,-0.001,–,–,-0.018,-0.025,0.006
RFNG (UniProt Q9Y644),–,–,–,–,–,–,–,-0.003,–,0.424
RAD54L (UniProt Q92698),-0.673,0,0.013,–,-0.132,–,–,-0.022,-0.041,0
RALGAPB isoform 3 (UniProt Q86X10),0.161,–,–,–,0.064,0.073,0.107,–,–,–
SEC16A isoform 2 (UniProt O15027),–,0.023,–,–,–,–,–,–,–,–
RAD17 (UniProt O75943),-0.24,-0.041,–,0.111,0.154,0.094,0.026,0.029,–,0.022
RNF17 (UniProt Q9BXT8),-0.006,0.079,0.096,–,-0.183,0.061,-0.032,–,-0.057,–
RXRA (UniProt P19793),-0.019,0.138,-0.06,–,0.072,–,–,-0.117,0.018,0.043
RXRB isoform 3 (UniProt P28702),0.008,–,0.126,0.05,-0.003,0.066,-0.042,-0.044,0.073,0.047
RAP1B (UniProt F5GZG1),-0.118,–,0.01,-0.05,-0.104,0.056,0.124,0.059,0.002,0.071
"QSER1, A0A3B3IRW6",–,-0.122,0.014,0.019,-0.035,0.059,0.183,0.025,-0.004,-0.021
RHBDD1 (UniProt Q8TEB9),-0.018,–,–,0.024,–,0.063,0.054,–,0.02,–
S100A6 (UniProt P06703),0.084,-0.044,0.018,-0.017,-0.126,-0.173,0.023,–,-0.038,–
RNF24 isoform 2 (UniProt Q9Y225),0.079,–,0.003,–,–,–,–,-0.113,–,-0.108
SCNM1 (UniProt Q9BWG6),-0.005,0.035,0.117,–,0.127,0.115,-0.311,0.035,0.15,0.114
RUFY2 isoform 1 (UniProt Q8WXA3),0.01,0.074,–,0.066,–,0.13,-0.031,0.003,–,0.053
ROBO2 isoform 3 (UniProt Q9HCK4),–,-0.009,0.03,–,–,–,–,–,0.009,–
RBM45 (UniProt Q8IUH3),0.013,–,–,–,–,–,–,-0.136,0.055,-0.03
RNPC3 (UniProt Q96LT9),0.012,-0.099,-0.047,–,0.082,–,–,0.118,0.056,-0.08
RYR1 (UniProt P21817),0.015,0.097,0.064,–,0.16,-0.024,-0.087,–,0.02,–
RBBP7 (UniProt Q16576),–,-0.005,0.006,-0.018,-0.125,0.032,-0.021,0.014,-0.003,0.006
RPS6KA3 (UniProt P51812),0.306,-0.151,–,0.433 (active),-0.017,-0.107,0.056,–,0.049,-0.025
